# Laboratory results taken from PubChem BioAssay.
# A number with no mark means an inactive call. For some assays here: Measured potencies and affinities stand elsewhere. Calls of active or inactive are those of the source. Unless noted, how the calls were made is not given here.
# What was measured:
# [1] = antimalarial activity against Dd2 strain (AID 2302;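 active means growth inhibition above 50% at the single 2 µM test dose, taken to imply half-maximal potency below 2 µM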;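 further: 0% = DMSO untreated growth and 100% = chloroquine plus artemisinin killed control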); settings: P. falciparum Dd2 in RBCs, LDH growth readout, 72 h; at 2 µM; hits give high values
# [2] = human hepatoma cell viability loss – ATP luminescence, cytotoxicity control for P. falciparum antimalarial project, primary screen (AID 2303;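 active means inhibition above 50%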;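 further: 0% = DMSO wells and 100% = digitonin-killed cells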); settings: HepG2 viability, 24-48 h, at 10 µM, hits give high values
# [3] = molecular target: L-lactate dehydrogenase (Plasmodium falciparum (isolate CDC / Honduras)) (UniProt Q27743); test: PfLDH activity inhibition – cell lysate, 3D7 strain, counter-screen for P. falciparum growth inhibition project (AID 2304);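 further: 0% = vehicle and 100% = reference inhibitor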; settings: P. falciparum 3D7 crude extract, LDH APAD/NBT absorbance; at 2 µM; hits give high values
# [4] = inhibition of 3D7 malaria parasite growth – strain 3D7 (AID 2306);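 further: 0% = DMSO wells and 100% = chloroquine plus artemisinin control wells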; settings: P. falciparum 3D7 erythrocytic growth, LDH absorbance, 72 h; at 2 µM; hits give high values
# [5] = molecular target: Calcium-dependent protein kinase 1 (Plasmodium falciparum (isolate 3D7)) (UniProt P62344); test: PfCDPK1 kinase inhibitors, biochemical, TCAMS library (AID 1159585; cut-off not given, nearly all actives have IC50 up to about 0.98 µM;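 further: inhibitors leave more ATP so luminescence rises with inhibition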); settings: recombinant PfCDPK1, Kinase-Glo ATP depletion luminescence
# [6] = molecular target: Plasmodium falciparum protein kinase 6 (PK6, PF3D7_1337100) (UniProt Q8IDW1); test: PfPK6 kinase inhibitors, biochemical, TCAMS library (AID 1159586); settings: recombinant PfPK6, Kinase-Glo ATP depletion luminescence
# [7] = molecular target: Protein kinase 7 (PK7), Plasmodium falciparum 3D7 (PF3D7_0213400) (UniProt Q7YTF7); test: inhibition of Plasmodium PK7 catalytic activity – biochemical, TCAMS antimalarial set, Kinase-Glo luminescence (AID 1159587); settings: recombinant PfPK7, Kinase-Glo ATP depletion luminescence
# [8] = molecular target: Calcium-dependent protein kinase 4 (Plasmodium falciparum (isolate 3D7)) (UniProt Q8IBS5); test: PfCDPK4 kinase inhibitors, biochemical, TCAMS library (AID 1159588; cut-off not given, nearly all actives have IC50 up to about 0.91 µM); settings: recombinant PfCDPK4, Kinase-Glo ATP depletion luminescence
# Chain of Calcium-dependent protein kinase 4 (Plasmodium falciparum (isolate 3D7)) (Q8IBS5 whole entry, looked up): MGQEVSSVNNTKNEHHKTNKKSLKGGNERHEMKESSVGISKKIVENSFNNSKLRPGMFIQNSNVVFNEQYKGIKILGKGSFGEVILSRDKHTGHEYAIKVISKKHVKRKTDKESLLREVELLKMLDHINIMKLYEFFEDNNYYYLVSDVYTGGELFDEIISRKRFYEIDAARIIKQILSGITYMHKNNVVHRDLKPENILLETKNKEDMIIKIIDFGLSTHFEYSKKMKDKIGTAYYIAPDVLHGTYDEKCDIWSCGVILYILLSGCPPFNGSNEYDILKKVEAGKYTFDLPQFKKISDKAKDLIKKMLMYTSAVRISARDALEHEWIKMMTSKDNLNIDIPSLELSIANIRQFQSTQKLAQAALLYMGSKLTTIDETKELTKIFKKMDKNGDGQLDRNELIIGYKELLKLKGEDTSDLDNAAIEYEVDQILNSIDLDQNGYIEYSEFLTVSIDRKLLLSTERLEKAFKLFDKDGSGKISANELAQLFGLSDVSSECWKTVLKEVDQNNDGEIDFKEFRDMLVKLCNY
# Chain of Protein kinase 7 (PK7), Plasmodium falciparum 3D7 (PF3D7_0213400) (Q7YTF7 1-343): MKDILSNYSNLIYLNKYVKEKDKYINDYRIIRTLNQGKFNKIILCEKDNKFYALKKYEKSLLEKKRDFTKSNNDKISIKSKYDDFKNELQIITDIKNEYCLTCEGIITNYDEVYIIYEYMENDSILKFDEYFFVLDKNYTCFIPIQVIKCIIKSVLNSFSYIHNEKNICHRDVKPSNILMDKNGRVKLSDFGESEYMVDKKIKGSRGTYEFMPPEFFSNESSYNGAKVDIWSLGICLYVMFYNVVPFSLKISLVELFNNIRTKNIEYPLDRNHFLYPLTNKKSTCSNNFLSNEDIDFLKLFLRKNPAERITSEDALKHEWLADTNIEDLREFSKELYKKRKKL
# Chain of Calcium-dependent protein kinase 1 (Plasmodium falciparum (isolate 3D7)) (P62344 whole entry, looked up): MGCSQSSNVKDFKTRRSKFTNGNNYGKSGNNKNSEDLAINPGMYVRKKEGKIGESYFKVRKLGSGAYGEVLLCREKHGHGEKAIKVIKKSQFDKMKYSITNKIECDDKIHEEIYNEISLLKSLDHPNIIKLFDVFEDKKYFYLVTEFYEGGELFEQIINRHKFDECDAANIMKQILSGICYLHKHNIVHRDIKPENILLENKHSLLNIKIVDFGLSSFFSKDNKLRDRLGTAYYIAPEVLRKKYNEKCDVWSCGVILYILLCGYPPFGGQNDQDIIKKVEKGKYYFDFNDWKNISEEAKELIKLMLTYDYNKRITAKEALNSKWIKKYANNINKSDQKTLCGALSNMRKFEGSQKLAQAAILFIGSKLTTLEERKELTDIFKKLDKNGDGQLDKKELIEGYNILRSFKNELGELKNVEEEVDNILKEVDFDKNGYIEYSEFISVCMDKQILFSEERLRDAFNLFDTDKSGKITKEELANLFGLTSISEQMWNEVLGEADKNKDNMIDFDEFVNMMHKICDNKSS
# Chain of Plasmodium falciparum protein kinase 6 (PK6, PF3D7_1337100) (Q8IDW1 1-305): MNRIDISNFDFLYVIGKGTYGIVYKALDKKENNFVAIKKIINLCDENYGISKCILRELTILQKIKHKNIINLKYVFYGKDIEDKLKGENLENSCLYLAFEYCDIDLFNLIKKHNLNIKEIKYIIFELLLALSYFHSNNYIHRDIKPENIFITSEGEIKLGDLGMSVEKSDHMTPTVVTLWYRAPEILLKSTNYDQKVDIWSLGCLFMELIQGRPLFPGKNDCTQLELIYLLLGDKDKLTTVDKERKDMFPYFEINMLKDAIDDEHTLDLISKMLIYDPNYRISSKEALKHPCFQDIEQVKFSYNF
# Chain of L-lactate dehydrogenase (Plasmodium falciparum (isolate CDC / Honduras)) (Q27743 whole entry, looked up): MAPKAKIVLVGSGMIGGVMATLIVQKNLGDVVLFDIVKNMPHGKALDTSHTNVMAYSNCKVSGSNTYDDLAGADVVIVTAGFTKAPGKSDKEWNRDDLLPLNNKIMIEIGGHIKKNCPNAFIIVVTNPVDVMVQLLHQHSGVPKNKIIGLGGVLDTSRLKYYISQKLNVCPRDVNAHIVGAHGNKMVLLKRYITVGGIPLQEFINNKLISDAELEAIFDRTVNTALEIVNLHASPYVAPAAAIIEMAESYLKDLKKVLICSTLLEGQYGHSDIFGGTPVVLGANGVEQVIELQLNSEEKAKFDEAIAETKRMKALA
SMILES,growth inhibition [1],inhibition [2],inhibition [3],growth inhibition [4],outcome [5],outcome [6],outcome [7],outcome [8]
Cc1cc(NN=Cc2ccccc2Cl)c2cccc(C)c2n1,98% (active),10%,2%,97% (active),inactive,inactive,inactive,inactive
Nc1ncnc2cc(-c3cccc(S(N)(=O)=O)c3)sc12,99% (active),13%,2%,98% (active),inactive,inactive,inactive,inactive
O=C(Nc1cccc(-c2ccc(-c3nc4ccccc4[nH]3)cc2)c1)Nc1ccc2c(c1)OCO2,8%,20%,-1%,90% (active),inactive,inactive,inactive,inactive
CN(C)Cc1ccc2cc(NC(=O)c3ccc(-c4ccc(Cl)cc4)cc3)ccc2c1,22%,21%,-3%,92% (active),inactive,inactive,inactive,inactive
O=C(Cn1c(=O)oc2ccccc21)N1CCC(n2c(=O)n(CCCN3CCOCC3)c3ccccc32)CC1,101% (active),11%,5%,99% (active),inactive,inactive,inactive,inactive
COc1ccc(CCNCCCCNCCc2ccc(OC)c3ccccc23)c2ccccc12,33%,100% (active),-1%,100% (active),inactive,inactive,inactive,inactive
O=C(/C=C/c1ccc(C(F)(F)F)cc1)N1CCC(CCN2CCC(c3c[nH]c4ccccc34)CC2)CC1,77% (active),70% (active),-11%,100% (active),inactive,inactive,inactive,inactive
COc1ccccc1N1CCN(c2cccc3c2nc(-c2cncc(C#N)c2)n3CCNCc2ccccc2)CC1,81% (active),-8%,3%,101% (active),inactive,inactive,inactive,inactive
COCCNCc1ccc(-c2cccc(CN(C(=O)NCCc3ccccc3)C3CCN(Cc4ccccc4)CC3)c2)cc1,90% (active),25%,-4%,88% (active),inactive,inactive,inactive,inactive
O=S(=O)(c1cccc2cccnc12)N1CCN(C2CCCCC2)CC1,10%,15%,1%,96% (active),inactive,inactive,inactive,inactive
c1ccc(Oc2ccc(Nc3ccnc4cc(-c5ccc(CNCCN6CCOCC6)o5)ccc34)cc2)nc1,100% (active),-7%,-2%,101% (active),inactive,inactive,inactive,inactive
CN(C)CCN(C)Cc1ccc(-c2ccc3c(Nc4ccc(F)cc4Cl)ccnc3c2)o1,100% (active),31%,5%,101% (active),inactive,inactive,inactive,inactive
CC(C)C1C(O)=C(c2ccc3ccccc3c2)C(=O)N1Cc1ccsc1 (stereo not given),82% (active),11%,3%,88% (active),inactive,inactive,inactive,inactive
O=C(Nc1ccc(OC2CCN(Cc3ccccc3)C2)c(Cl)c1)c1ccsc1 (stereo not given),75% (active),12%,1%,93% (active),inactive,inactive,inactive,inactive
CN1CC[C@@H](Oc2cc(Nc3nc(-c4ccc(C#N)cc4)cs3)ccc2Cl)C1,24%,12%,-1%,99% (active),inactive,inactive,inactive,inactive
COc1ccc(CNCCc2cccs2)cc1-c1ccc(S(=O)(=O)NCCN2CCCC2)s1,21%,41%,2%,99% (active),inactive,inactive,inactive,inactive
CC(C)c1ccc(NC(=O)NCC2CCCN(CCCCCNC(=O)/C=C/c3ccc(Cl)c(Cl)c3)C2)cc1 (stereo not given),6%,87% (active),-13%,98% (active),inactive,inactive,inactive,inactive
CC(=O)Nc1nc(C(=O)Nc2cccc(-c3ccc(-c4nc5ccc(F)cc5[nH]4)cc3)c2)cs1,32%,54% (active),-4%,101% (active),inactive,inactive,inactive,inactive
COC(=O)c1ccc(N2CCN(CCCCNC(=O)c3ccc(NC(=O)c4ccc(Cl)cc4)cc3)CC2)c(OC)c1,1%,11%,3%,82% (active),inactive,inactive,inactive,inactive
O=C(NC1CCCCC1)N(Cc1ccc(-c2ccc(CNC3CCCC3)cc2)cc1)C1CCN(Cc2ccccc2)CC1,86% (active),31%,3%,99% (active),inactive,inactive,inactive,inactive

SMILES,growth inhibition [1],inhibition [2],inhibition [3],growth inhibition [4],outcome [5],outcome [6],outcome [7],outcome [8]
Cc1c(CNCCCNc2cc(=O)c3ccccc3[nH]2)sc(C(F)F)c1Br,29%,0%,5%,98% (active),inactive,inactive,inactive,inactive
Cc1cc(CNCCCCCCNCc2ccc(Cl)cc2)ccc1O,0%,23%,-2%,96% (active),inactive,inactive,inactive,inactive
CC(=O)N[C@@H]1c2cc(C(C)=O)ccc2OC(C)(C)[C@@H]1O,3%,15%,-3%,97% (active),inactive,inactive,inactive,inactive
Cc1ccc2c(c1)NC[C@@]21CCN(C[C@@H](O)C2CCN(c3ccnc(Cl)c3)CC2)C[C@@H]1C,69% (active),46%,-5%,87% (active),inactive,inactive,inactive,inactive
Cc1cc(=O)[nH]c(/N=C(/N)NOCCCc2ccccc2)n1,4%,-4%,3%,100% (active),inactive,inactive,inactive,inactive
CS(=O)(=O)CCNCc1cccc(-c2cc3c(Nc4ccc5c(cnn5Cc5ccccc5)c4)ncnc3s2)c1,101% (active),36%,2%,101% (active),inactive,inactive,inactive,inactive
FC(F)(F)c1ccc(CNC2CCN(CC3CCCCC3)CC2)cc1,5%,4%,-4%,87% (active),inactive,inactive,inactive,inactive
CCCCOc1ccccc1C(=O)NCc1csc(-c2ccccc2)n1,91% (active),17%,0%,93% (active),inactive,inactive,inactive,inactive
CC(=O)Nc1cccc(C(=O)Nc2ccc(-c3ccc(-c4nc5c(C)cccc5[nH]4)s3)cc2)c1,20%,94% (active),2%,93% (active),inactive,inactive,inactive,inactive
Cc1cnc(Nc2ccccc2)nc1NCCC(=O)Nc1ccccc1,7%,10%,3%,89% (active),inactive,inactive,inactive,inactive
COc1cc(OCCCCCCON2C(N)=NC(N)=NC2(C)C)cc(OC)c1OC,93% (active),41%,-5%,94% (active),inactive,inactive,inactive,inactive
CCOc1cc(C(=O)NC2CCN(Cc3ccccc3)C2)ccc1-c1nc2ccc(Cl)cc2[nH]1 (stereo not given),60% (active),7%,6%,98% (active),inactive,inactive,inactive,inactive
CCc1c(C)nc(-n2nc(C)cc2NC(=O)c2cccc3ccccc23)[nH]c1=O,89% (active),39%,1%,98% (active),inactive,inactive,inactive,inactive
Cn1cc(C(=O)Nc2cccc(-c3cccc(-c4nc5ccccc5[nH]4)c3)c2)n(C)c1=O,60% (active),0%,-6%,99% (active),inactive,inactive,inactive,inactive
CC1(C)CN(CCC2CCC(NC(=O)/C=C/c3ccc(F)cc3F)CC2)Cc2ccc(C#N)cc21 (stereo not given),77% (active),39%,-6%,88% (active),inactive,inactive,inactive,inactive
Cc1cccc2[nH]c(-c3ccc(-c4ccc(NC(=O)C(C)CN(C)C)cc4)s3)nc12 (stereo not given),98% (active),23%,0%,100% (active),inactive,inactive,inactive,inactive
CC(C)CNC(=O)c1cncc(-c2ccc(CNC3Cc4ccccc4C3)cc2)c1,37%,5%,0%,99% (active),inactive,inactive,inactive,inactive
COc1cc(C(=O)Nc2cccc(-c3nc4ccccc4[nH]3)c2)ccc1OC(C)=O,37%,16%,-4%,83% (active),inactive,inactive,inactive,inactive
Cn1c(N)c(N=O)c(=O)[nH]c1=O,82% (active),58% (active),0%,97% (active),inactive,inactive,inactive,inactive
Nc1nc2c(ncn2OC[C@H](CO)OCP(=O)(O)O)c(=O)[nH]1,61% (active),5%,-4%,94% (active),inactive,inactive,inactive,inactive
